Shown are actives, neighbours in structure and some others; about 3.5% of the full set was active somewhere.
TEAD-YAP inh – TEAD-YAP interaction inhibition; actives 1.4% (n = 640,000); inhibition, % at 9.12 µM; AID 1259422; HEK-TIYL cells, TEAD-Gal4/YAP UAS-luciferase luminescence; in the data active means inhibition above about 32%;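 further: 0% = median of test compound wells and 100% = reference inhibitor wells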
FBW7 act – activators of human E3 ligase FBW7; Q969H0; actives 0.13% (n = 650,000); normalized activity (activation), % at 26.1 µM; AlphaScreen FBW7–phospho-cyclin E peptide binding, activator screen; in the data active means normalized activity above about 1.9%;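 further: purified mutant Fbw7 with reduced substrate affinity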
Target sequence (Q969H0 whole entry, looked up): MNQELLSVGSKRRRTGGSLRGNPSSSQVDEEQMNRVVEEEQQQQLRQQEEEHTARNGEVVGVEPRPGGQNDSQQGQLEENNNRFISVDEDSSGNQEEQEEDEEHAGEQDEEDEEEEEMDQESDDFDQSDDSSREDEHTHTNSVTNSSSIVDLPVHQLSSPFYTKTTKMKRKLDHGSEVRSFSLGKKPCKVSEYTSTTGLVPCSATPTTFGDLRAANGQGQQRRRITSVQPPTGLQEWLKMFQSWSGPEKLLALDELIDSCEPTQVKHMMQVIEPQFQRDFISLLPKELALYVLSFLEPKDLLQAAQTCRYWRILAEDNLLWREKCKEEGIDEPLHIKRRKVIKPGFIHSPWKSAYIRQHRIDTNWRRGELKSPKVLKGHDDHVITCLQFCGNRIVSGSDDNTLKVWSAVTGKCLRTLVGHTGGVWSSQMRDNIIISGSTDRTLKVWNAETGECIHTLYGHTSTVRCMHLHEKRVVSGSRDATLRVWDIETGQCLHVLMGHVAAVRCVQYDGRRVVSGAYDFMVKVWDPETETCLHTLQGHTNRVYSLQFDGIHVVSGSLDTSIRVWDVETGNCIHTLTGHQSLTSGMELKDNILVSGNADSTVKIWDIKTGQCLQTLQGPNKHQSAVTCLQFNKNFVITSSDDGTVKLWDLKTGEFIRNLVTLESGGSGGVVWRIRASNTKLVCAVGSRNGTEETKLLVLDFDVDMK
GPR151 ag – human GPR151 activation | Q8TDV0 | PathHunter beta-arrestin GPR151 cells, luminescence | activation, % at 11.2 µM | actives 1% (n = 650,000); in the data active means activation above about 4.9%;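 further: 0% = median of compound wells and 100% = cells with positive control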
MITF inh – blocks human microphthalmia-associated transcription factor | O75030 | AlphaScreen MITF homodimerization, bead proximity signal | inhibition, % at 2.6 µM | actives 0.91% (n = 650,000) | AID 1259374; in the data active means inhibition above about 50%;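 further: 0% = vehicle wells with protein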
* hit, by the source's call; . = no result shown.

SMILES	TEAD-YAP inh	FBW7 act	GPR151 ag	MITF inh
O=C(c1cc2ccccn2n1)N1CCc2ccccc21	66*	0	-5	-7
C=CCOc1ccc(/C=C2\SC(=S)N(CCCC(=O)O)C2=O)cc1	80*	0	3	-3
CCc1ccccc1NC(=O)c1ccc(SCc2ccc(OC)cc2)c([N+](=O)[O-])c1	1	0	-1	-5
CC(=O)Nc1ccc(NC(=O)C2CCN(c3nc4ccccc4s3)CC2)cc1	36*	0	-2	43
COc1ccc(C(=O)COC(=O)CCC(=O)Nc2ccc(Cl)c(Cl)c2)cc1	2	0	2	-6
CCOC(CCn1c(=S)[nH]c2cc3c(cc2c1=O)OCO3)OCC	-3	0	-1	1
c1ccc2[nH]c(CNc3cc(-c4ccc(N5CCOCC5)nc4)ncn3)nc2c1	-35	0	-1	-4
C=CCn1c(Cl)c(/C=N/NC(=O)OCC)s/c1=N\S(=O)(=O)c1cccs1	45*	1	4	8
CCCCC(C)(C)[C@H](O)/C=C/[C@H]1C=CC(=O)[C@@H]1CCCCCCC(=O)O	.	.	-1	12
O=C1NC(=S)S/C1=C\c1ccc(O)c(O)c1	-4	-1	-1	55*
COc1ccc(NC(=O)c2cc3cccc(OC)c3oc2=O)cc1	-18	0	0	15
CCOCCOC(=O)C1=C(C)NC2=C(C(=O)CC(c3ccc(Cl)cc3)C2)C1c1ccc(O)cc1 (configuration not stated)	6	0	-1	17
COc1ccc(-c2cc(C(=O)NCc3cccc(C(F)(F)F)c3)ccn2)cn1	-2	0	4	-2
COc1ccccc1NC(=O)CSc1nnc(CNC(=O)c2ccc(C)cc2)n1C	9	0	1	-16
COc1ccc2c(c1)C(C)CC(C)(C)N2C(=O)CCl (configuration not stated)	41*	0	0	0
CC(C)(C)c1ccccc1OCC(=O)NN	36*	0	0	-5
CCOC(=O)CNC(=O)CSc1nc2sc3c(c2c(=O)[nH]1)CCC(C)C3 (configuration not stated)	89*	0	-2	-1
Oc1ccc(/C=N/NC(=S)N2CCOCC2)cc1	50*	0	-3	13
O=C(Nc1ccccc1NC(=O)c1ccccn1)Nc1c(F)cccc1F	-25	-1	1	17
O=C(NCCCCCCNC(=O)Nc1cccnc1)Nc1cccnc1	57*	0	0	-5
Cc1cc(C)c(CN2CCc3nnc(CCNC(=O)COc4ccccc4)n3CC2)cc1C	0	0	-1	0
Clc1cnc(Nc2ccc(-n3cnc(N4CCOCC4)n3)cc2)nc1-c1ccno1	9	1	-1	4
CCOc1ccc(NC(=O)c2c(NC(=O)c3ccc(C)cc3)sc3c2CCC3)cc1	4	0	-2	7
CCOc1cc(C2C(C#N)=C(N)Oc3c2ccc2ccccc32)cc(Br)c1O (configuration not stated)	65*	0	0	1
O=C(O)c1ccc(NCc2ccc(Cl)cc2)c([N+](=O)[O-])c1	38*	0	-1	2
SMILES	TEAD-YAP inh	FBW7 act	GPR151 ag	MITF inh
O=C1c2ccccc2C(=O)N1/N=C/c1ccco1	0	0	1	5
COc1ccc(-c2nnc3c4ccccc4c(C)nn23)cc1S(=O)(=O)N(C)CCO	-2	0	0	11
CCOC(=O)/C(C#N)=N\Nc1ccccc1OC	-7	0	0	-2
COc1ccnc(N2CCC(N(Cc3cccnc3)S(C)(=O)=O)CC2)n1	5	1	2	9
Cc1ccc(-c2nnc(N)s2)cc1	-8	0	-2	-14
Oc1c(CN2CCCCC2)ccc2cccnc12	46*	0	-2	105*
CCCCC(CC)CNC(=O)c1ccc2c(=O)n(CCOC)c(=O)[nH]c2c1 (configuration not stated)	45*	0	0	6
CCOC(=O)C1=C(N)OC2=C(C(=O)CCC2)C1c1cccc(Cl)c1 (configuration not stated)	1	0	1	1
CCn1c2ccccc2c2cc(NC(=O)c3cc(OC)cc(OC)c3)ccc21	52*	0	-1	13
COCCOC(=O)C1=C(C)NC2=C(C(=O)CCC2)C1c1cccc(Oc2ccccc2)c1 (configuration not stated)	5	0	-1	-13
Cc1ccc(-n2ncc3c(NCCCn4ccnc4)ncnc32)cc1C	-26	0	-1	19
CC(=O)Nc1ccc(-c2cn3ccccc3n2)cc1	39*	0	-5	-1
CCCCC/C=C/C=C1/C(=O)C=C[C@@H]1C/C=C\CCCC(=O)O	.	.	0	35
CNC(=O)c1c(NC(=O)c2ccccc2F)sc2c1CCCC2	-5	0	-1	2
Cc1ccc2sc(-c3ccc(NC4=CC(=O)CC(C)(C)C4)cc3)nc2c1	53*	0	0	-9
Cc1cc(NCCOc2ccccc2)nc(Nc2ccc(N3CCOCC3)cc2)n1	43*	0	-2	4
Nc1cccc(-c2nc3cc4ccccc4cc3[nH]2)c1	50*	0	-8	-14
CC1CN(c2c(Cl)cccc2NC(=O)c2ccc(Br)o2)CCN1Cc1nc2ccccc2s1 (configuration not stated)	-4	0	1	13
Cc1ccc(N2C(=O)NC(=O)C2C)cc1 (configuration not stated)	-13	0	-1	0
COc1ccc2[nH]c3c(c2c1)CCNC3=O	46*	0	1	-3
Cc1cc(C)n(-c2ncc(-c3ccc([N+](=O)[O-])cc3)cn2)n1	59*	0	-1	-4
Nc1cccc(-c2cnn3c(NCC4CC4)ccnc23)c1	-11	0	-1	-10
CCOC(=O)c1cnc2c(OC)cccc2c1NCCOC	42*	0	-1	0
CN(Cc1ccccc1)S(=O)(=O)c1cc(C(=O)Nc2ccc(Oc3ccccc3)cc2)ccc1F	61*	0	0	27
CN(C)c1ccc(NC2CC(=O)N(c3ccc(F)cc3)C2=O)cc1 (configuration not stated)	-6	0	0	1
CC(=O)Nc1ccc(Nc2nc(Nc3ccccc3)nc3c2ncn3-c2ccsc2)cc1	36*	0	0	11
O=C(Nc1ccccc1)c1ccc2cnccc2n1	-46	0	-5	2
CC1CCCN(c2cc(NCCN(C)CCO)c3c4c(onc24)-c2ccccc2C3=O)C1 (configuration not stated)	39*	-1	-2	61*
O=C(/C=C/c1ccc(Cl)cc1)Nc1ccc(CN2CCOCC2)cc1	41*	0	0	-1
